Results filed as inconclusive are left out. Active and inactive are the calls of the source. Calls come from the whole dose curve; as a rule, active = well fitted curve in the direction sought with a large enough effect in the repeat runs; inconclusive = weak or mixed curves; inactive = no such curve, though single readings can be large; an effect the other way counts as inactive or inconclusive.
Legend:
[1] = A CellTox Green Cytotoxicity Assay to monitor cytotoxicity in HEK293 cells - 40 hour (AID 1224871); note: nearly all actives have a fitted effect of over 45% in size
Method in brief: (§1)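 Read-out: fluorescence of a cell-impermeant cyanine dye staining DNA of dead cells, proportional to cytotoxicity. HEK293, 600 cells/well with reagent, compound (23 nL DMSO) added after 5 h; reads at 0, 8, 16, 24, 32, 40 h.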

[2] = qHTS RealTime-Glo MT Cell Viability Assay in HEK293 cells - 16 hour (AID 1224872); note: top concentration of the series differs between compounds; nearly all actives have a fitted effect of over 50% in size
Method in brief: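 Cells + reagent dispensed (600 cells/well, HEK293) → 5 h at 37 C/5% CO2 → 23 nL compound in DMSO pinned → 40 h at 37 C → luminescence read at 0, 8, 16, 24, 32, 40 h.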

[3] = qHTS RealTime-Glo MT Cell Viability Assay in HepG2 cells - 8 hour (AID 1224873); note: nearly all actives have a fitted effect of over 55% in size
Method in brief: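 HepG2 cells (600/well) mixed with RealTime-Glo MT reagent, settled 5 h at 37 C/5% CO2 before compound addition. Nonlytic NanoLuc luminescence from viable-cell prosubstrate reduction read repeatedly during 40 h treatment at 37 C.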

[4] = qHTS RealTime-Glo MT Cell Viability Assay in HEK293 cells - 40 hour (AID 1224874); conditions: RealTime-Glo luminescence; max response: active compounds read low; note: nearly all actives have a fitted effect of over 50% in size
Method in brief: (§2)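 Luminescence readout at each listed time point; HEK293, 600 cells/well, RealTime-Glo MT reagent added with cells; compounds pinned (23 nL in DMSO) after 5 h at 37 C; continuous culture at 37 C.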

[5] = A CellTox Green Cytotoxicity Assay to monitor cytotoxicity in HEK293 cells - 24 hour (AID 1224875); note: series mostly up to about 77 µM; nearly all actives have a fitted effect of over 45% in size
Method in brief: as §1

[6] = A CellTox Green Cytotoxicity Assay to monitor cytotoxicity in HepG2 cells - 16 hour (AID 1224876); note: nearly all actives have a fitted effect of over 45% in size
Method in brief: (§3)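 HepG2, 600 cells/well premixed w/ CellTox Green; 5 h settle, 37 C/5% CO2; pintool cpd add (DMSO); 37 C, 40 h; fluorescence read at 0, 8, 16, 24, 32, 40 h.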

[7] = qHTS RealTime-Glo MT Cell Viability Assay in HepG2 cells - 32 hour (AID 1224877); note: nearly all actives have a fitted effect of over 55% in size
Method in brief: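 Real-time, nonlytic viability: 600 HepG2 cells/well mixed with NanoLuc enzyme plus prosubstrate; 5 h settle, compound (DMSO) added by pintool; luminescence monitored over 40 h at 37 C.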

[8] = A CellTox Green Cytotoxicity Assay to monitor cytotoxicity in HepG2 cells - 24 hour (AID 1224878); note: nearly all actives have a fitted effect of over 45% in size
Method in brief: as §3

[9] = A CellTox Green Cytotoxicity Assay to monitor cytotoxicity in HepG2 cells - 40 hour (AID 1224879); note: nearly all actives have a fitted effect of over 40% in size
Method in brief: as §3

[10] = qHTS RealTime-Glo MT Cell Viability Assay in HEK293 cells - 0 hour (AID 1224880)
Method in brief: as §2
% is set by controls: 0 for no effect and ±100 for the full control effect.

CC(C)(C)C(=O)c1ccccc1
inactive: Potency [1] | Potency [2] | outcome [3] | max response [4] 0.84% | outcome [5] | outcome [6] | Potency [7] | outcome [8] | Potency [9] | Potency [10]

[Ca+2]
inactive: Potency [1] | Potency [2] | outcome [3] | max response [4] 5.91% | outcome [5] | outcome [6] | Potency [7] | outcome [8] | Potency [9] | Potency [10]

CCN1CCOCC1
inactive: Potency [1] | Potency [2] | outcome [3] | max response [4] -0.712% | outcome [5] | outcome [6] | Potency [7] | outcome [8] | Potency [9] | Potency [10]

CC(=O)N[C@H]1[C@H]([C@H](O)[C@H](O)CO)OC(C(=O)O)=C[C@@H]1N=C(N)N
inactive: Potency [1] | Potency [2] | outcome [3] | max response [4] 2.18% | outcome [5] | outcome [6] | Potency [7] | outcome [8] | Potency [9] | Potency [10]

Nc1ccccn1
inactive: Potency [1] | Potency [2] | outcome [3] | max response [4] -3.82% | outcome [5] | outcome [6] | Potency [7] | outcome [8] | Potency [9] | Potency [10]

O=C(c1ccccc1)C1(O)CCCCC1
inactive: Potency [1] | Potency [2] | outcome [3] | max response [4] -2.37% | outcome [5] | outcome [6] | Potency [7] | outcome [8] | Potency [9] | Potency [10]

CO[Si](C)(OC)c1ccccc1
inactive: Potency [1] | Potency [2] | outcome [3] | max response [4] -2.44% | outcome [5] | outcome [6] | Potency [7] | outcome [8] | Potency [9] | Potency [10]

C=CC(=O)OCCCl
inactive: Potency [1] | Potency [2] | outcome [3] | max response [4] 21% | outcome [5] | outcome [6] | Potency [7] | outcome [8] | Potency [9] | Potency [10]

CN(C)CCN(C)CCN(C)C
inactive: Potency [1] | Potency [2] | outcome [3] | max response [4] 4.88% | outcome [5] | outcome [6] | Potency [7] | outcome [8] | Potency [9] | Potency [10]

CCOC(=O)c1ccccc1
inactive: Potency [1] | Potency [2] | outcome [3] | max response [4] -0.292% | outcome [5] | outcome [6] | Potency [7] | outcome [8] | Potency [9] | Potency [10]

Cc1ccnc(NS(=O)(=O)c2ccc(N)cc2)n1
inactive: Potency [1] | Potency [2] | outcome [3] | max response [4] 6.66% | outcome [5] | outcome [6] | Potency [7] | outcome [8] | Potency [9] | Potency [10]

CN1CC(=O)N/C1=N/C(=O)Nc1cccc(Cl)c1
inactive: Potency [1] | Potency [2] | outcome [3] | max response [4] -14.4% | outcome [5] | outcome [6] | Potency [7] | outcome [8] | Potency [9] | Potency [10]

C[C@H]1C[C@H]2[C@@H]3CCC4=CC(=O)C=C[C@]4(C)[C@H]3C(=O)C[C@]2(C)[C@@]1(O)C(=O)CO
inactive: Potency [1] | Potency [2] | outcome [3] | max response [4] 0.535% | outcome [5] | outcome [6] | Potency [7] | outcome [8] | Potency [9] | Potency [10]

CCCCCC(C)N (stereo not given)
inactive: Potency [1] | Potency [2] | outcome [3] | max response [4] 1.04% | outcome [5] | outcome [6] | Potency [7] | outcome [8] | Potency [9] | Potency [10]

CNCC(O)c1ccc(O)c(O)c1 (stereo not given)
inactive: Potency [1] | Potency [2] | outcome [3] | max response [4] 0.68% | outcome [5] | outcome [6] | Potency [7] | outcome [8] | Potency [9] | Potency [10]

Cc1ccc(-c2ncc(Cl)cc2-c2ccc(S(C)(=O)=O)cc2)cn1
inactive: Potency [1] | Potency [2] | outcome [3] | max response [4] -19.4% | outcome [5] | outcome [6] | Potency [7] | outcome [8] | Potency [9] | Potency [10]

CC(N)C12CC3CC(CC(C3)C1)C2 (stereo not given)
inactive: Potency [1] | Potency [2] | outcome [3] | max response [4] -3.62% | outcome [5] | outcome [6] | Potency [7] | outcome [8] | Potency [9] | Potency [10]

C=C(C)C(=O)OCC(O)CO (stereo not given)
inactive: Potency [1] | Potency [2] | outcome [3] | max response [4] 2.31% | outcome [5] | outcome [6] | Potency [7] | outcome [8] | Potency [9] | Potency [10]

CN(C)CCCN(C)CCCN(C)C
inactive: Potency [1] | Potency [2] | outcome [3] | max response [4] -6.89% | outcome [5] | outcome [6] | Potency [7] | outcome [8] | Potency [9] | Potency [10]

CCC(=O)OCc1ccccc1
inactive: Potency [1] | Potency [2] | outcome [3] | max response [4] -6.18% | outcome [5] | outcome [6] | Potency [7] | outcome [8] | Potency [9] | Potency [10]

CO/N=C(\C(=O)N[C@@H]1C(=O)N2C(C(=O)O)=C(CSc3nc(=O)c(O)nn3C)CS[C@H]12)c1csc(N)n1
inactive: Potency [1] | Potency [2] | outcome [3] | max response [4] 11.9% | outcome [5] | outcome [6] | Potency [7] | outcome [8] | Potency [9] | Potency [10]

CCC(C)(CCCC(C)C)OC(C)=O (stereo not given)
inactive: Potency [1] | Potency [2] | outcome [3] | max response [4] 6.35% | outcome [5] | outcome [6] | Potency [7] | outcome [8] | Potency [9] | Potency [10]
